From PubChem
Only some compounds are listed: those with a hit (about 3.7% of all), similar ones and a draw of the others.
tim23-1 inh: growth inhibitors of tim23-1 mutant yeast. 330,000 compounds, 1.3% hits. inhibition, % at 20 µM. S. cerevisiae tim23-1 growth, BacTiter-Glo luminescence, 24 h;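 active = growth inhibition of the mutant yeast at or above 50%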;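 note: temperature-sensitive mutant grown at 25 °C; plate controls were DMSO-treated mutant yeast for no effect and medium wells lacking yeast for full effect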
NLRP3 yeast inh: NALP3 inhibition in yeast. Yeast reconstituted NLRP3/ASC/caspase-1, beta-gal luminescence, 24 h. 330,000 compounds, 0.39% hits. AID 2825. inhibition, % at 10 µM;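 active = inhibition of 50% or more; inactive = inhibition below 50%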;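 note: plate controls were induced DMSO wells for no effect and uninduced yeast grown without galactose for full effect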
tim10-1 inh: growth inhibitors of tim10-1 mutant yeast | S. cerevisiae tim10-1 ts strain growth, BacTiter-Glo, 24 h | 330,000 compounds, 2.2% hits | inhibition, % at 20 µM;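 active = inhibition of at least 40%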;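 note: mutant grown at 25 °C; 0% = DMSO wells with yeast and 100% = wells holding no yeast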
PfHsp90 yeast 2: reduces growth (ATP signal) of yeast expressing P. falciparum Hsp90; inhibition, % at 9.4 µM; S. cerevisiae expressing PfHsp90, BacTiter-Glo ATP, 48 h; yeast lacking PDR1 and PDR3 efflux regulators; 310,000 compounds, 0.32% hits;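 active = every replicate shows inhibition above about 80%, whatever the replicate mean, limit read from the data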;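 note: 0% = DMSO neutral controls and 100% = 20 µM radicicol positive controls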
TIM10 inh: TIM10 yeast growth inhibition. S. cerevisiae TIM10 strain growth, BacTiter-Glo luminescence, 24 h. 330,000 compounds, 1.4% hits. inhibition, % at 10 µM;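 active = inhibition of 40% or more at the single tested concentration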;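 note: wild-type TIM10 isogenic control strain grown at permissive 25 °C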
tim10-1 conf: tim10-1 yeast growth inhibition, confirmed; inhibition, % at 20 µM; shares compounds with tim10-1 inh; S. cerevisiae tim10-1 ts strain growth, BacTiter-Glo, 24 h; 7,400 compounds, 56% hits; AID 463213;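 active = inhibition of yeast growth at or above a set limit in either of two repeat tests at 20 µM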;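 note: tim10-1 mutant grown at permissive 25 °C to find synthetic lethal compounds; 0% = DMSO yeast wells and 100% = medium wells without yeast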
TIM10 conf: TIM10 yeast growth inhibition, confirmed; shares compounds with TIM10 inh; S. cerevisiae tim10 strain growth, BacTiter-Glo luminescence, 24 h; inhibition, % at 10 µM; 4,600 compounds, 63% hits;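 active = inhibition of yeast growth at or above a set limit in either of two replicates at 10 µM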;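 note: this counterscreen used the strain with wild-type TIM10; 0% = yeast with DMSO and 100% = medium wells lacking yeast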
tim23-1 conf: confirmation of tim23-1 mutant yeast growth inhibitors. shares compounds with tim23-1 inh. S. cerevisiae tim23-1 growth, BacTiter-Glo luminescence, 24 h. inhibition, % at 20 µM. 4,400 compounds, 83% hits;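 active = inhibition above about 39% in either of two replicate wells at 20 µM, limit read from the data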;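 note: temperature-sensitive tim23-1 mutant grown at 25 °C; 0% = DMSO wells with yeast and 100% = medium wells without yeast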
* = called active by the depositor; ? = inconclusive; / = no result shown.

SMILES	tim23-1 inh	NLRP3 yeast inh	tim10-1 inh	PfHsp90 yeast 2	TIM10 inh	tim10-1 conf	TIM10 conf	tim23-1 conf
COc1cc(/C=N/NC(=S)NC2CC3CC2C2C=CCC32)ccc1O (centres undefined)	75*	-14	53*	-12	-8	42*	/	62*
COc1ccc(F)cc1S(=O)(=O)NCc1cc(=O)n(C)c(=O)n1C	-15	-3	-9	-25	-5	/	/	/
CCc1ccc(-c2cc(C(=O)Nn3cnnc3)c3ccccc3n2)cc1	53*	6	54*	46	22	36*	/	40*
COc1ccc(NCC(=O)Nc2cccc(C(F)(F)F)c2)cc1S(=O)(=O)N1CCOCC1	11	-1	0	5	2	/	/	/
CCNC(=S)NNC(=O)c1cc(-c2ccc(OCC)cc2)nc2ccccc12	78*	9	86*	/	34	66*	/	86*
COc1ccc(OCc2cc(/C=N\NC(=O)c3ccccc3)ccc2OC)cc1	52*	26	49*	-5	34	31	/	45*
COc1ccc(/C(N)=N/OC(=O)C2CCCCC2)cc1OC	22	-13	37	-9	16	/	/	/
C=CCn1c2ccccc2c2n[nH]c(=S)nc21	8	8	-1	-8	-17	/	/	/
NNc1nc(-c2ccccc2)c2cc(Br)ccc2n1	62*	16	44*	3	56*	48*	30	28
Cc1nn(-c2ccccc2)c(C)c1C(=O)N1CCN(S(=O)(=O)c2ccccc2)CC1	5	10	-2	-2	4	/	/	/
Cn1nc(C(F)(F)F)c2cc(NC(=O)OCc3ccc(C(C)(C)C)cc3)sc21	6	8	9	-6	15	/	/	/
COc1ccc(C(=O)NCC(=O)N2CCN(C(=O)c3ccco3)CC2)cc1	-4	20	-2	7	9	/	/	/
CCn1c(C(=O)NC(C)c2ccc3c(c2)OCCO3)cc2sccc21 (centres undefined)	53*	6	44*	36	19	32*	/	46*
O=C(Nc1ccccc1C(=O)N/N=C/c1ccncc1)c1ccccc1	77*	-3	68*	55	62*	68*	36*	70*
CCCn1c(SCC(=O)N(CC)c2c(N)n(Cc3ccccc3)c(=O)[nH]c2=O)nnc1-c1ccncc1	/	/	/	12	/	/	/	/
COc1ccc(-c2cc(-c3cc(C)ccc3O)[nH]n2)cc1	69*	12	52*	-5	51*	45*	45*	-26
N#C/C(=C\c1ccc(F)c(Br)c1)C(=O)NC1CC1	84*	12	48*	34	44*	46*	58*	74*
CC(C)c1ccccc1NC(=S)NC(C)c1ccccc1 (centres undefined)	40	7	42*	9	42*	23	17	/
COC(=O)c1sccc1NC(=O)c1ccc(C)o1	11	45	25	-79	12	/	/	/
CC(=O)Nc1ccc(S(=O)(=O)Nc2cc(S(=O)(=O)N3CCCCC3)ccc2O)cc1	-3	10	-19	/	-6	/	/	/
O=C(Oc1c(CN2CCOCC2)cc(Cl)c2cccnc12)c1ccccc1Cl	44	41	33	7	22	/	/	/
NNC(=O)Nc1cccc(C(F)(F)F)c1	22	17	13	/	8	/	/	/
CC(C)Cc1nc2oc3c(Cl)ncnc3c2c2c1CCC2	55*	20	50*	-37	37	36*	/	55*
CN(C(=O)c1cccc(NC(=O)Cc2ccc(NC(=O)C3CCN(C(=O)C4CC4)CC3)cc2)c1)C1CC1	/	/	/	3	/	/	/	/
CC1=NN(c2ccccc2)C(=O)/C1=C/c1ccc(-c2ccc(C)c(C(=O)O)c2)o1	66*	13	48*	8	34	35*	/	59*
SMILES	tim23-1 inh	NLRP3 yeast inh	tim10-1 inh	PfHsp90 yeast 2	TIM10 inh	tim10-1 conf	TIM10 conf	tim23-1 conf
COc1ccccc1C(=O)O/N=C(\N)c1ccccc1Cl	52*	7	41*	8	35	40*	/	32
O=C(Oc1ccc(Oc2ccccc2)cc1)N1CCC(O)CC1	10	14	11	-1	16	/	/	/
COc1cc(Br)cc(CNc2ccc(F)c([N+](=O)[O-])c2)c1O	54*	21	55*	-18	44*	33*	40*	56*
CCC1CCCCN1S(=O)(=O)c1ccc(NC(=O)c2cccs2)cc1 (centres undefined)	72*	7	72*	-39	64*	65*	68*	78*
N#CC1(C#N)OC12CCS(=O)(=O)c1ccccc12 (centres undefined)	/	/	/	-18	/	/	/	/
O=C1CCC(C(=O)NC2(C(=O)NC3CCCCC3)CCCCC2)N1 (centres undefined)	11	3	1	4	-10	/	/	/
O=[N+]([O-])/C=C/c1cn(Cc2ccc(Cl)cc2)c2ccccc12	73*	15	65*	?	64*	58*	30*	75*
Cc1c(C(=O)N2CCN(c3ccccc3F)CC2)sc2nc(-c3ccccc3)cn12	53*	31	54*	9	54*	54*	51*	75*
Cc1nc2ccccc2n1C(=O)c1ccc(Cl)cc1[N+](=O)[O-]	50*	-3	48*	-26	23	33*	/	39*
O=C(O)c1ccc2c(c1)C(=O)N(N1C(=O)c3ccccc3C1=O)C2=O	1	8	8	-1	-17	/	/	/
Cc1cccc(NC(=S)N2CCCCCC2)c1C	9	13	5	9	5	/	/	/
O=C(COC(=O)c1ccc2c(c1[N+](=O)[O-])C(=O)c1ccccc1C2=O)NC1CC1	76*	16	80*	-43	60*	64*	46*	73*
Cc1ccccc1Oc1cc(NC(=O)CCCn2nc(C)c([N+](=O)[O-])c2C)cc([N+](=O)[O-])c1	24	11	8	12	9	/	/	/
COc1ccc(-n2c(=O)c3c4c(sc3n3c(=S)[nH]nc23)CCCC4)cc1	30	15	40	-28	48*	37*	18	/
O=C(O)CCn1c2ccccc2c2nc3ccccc3nc21	20	31	37	-3	18	/	/	/
Cc1ccc(-c2ccc(/C=C/C(=O)c3ccccc3)o2)cc1	62*	-2	62*	8	67*	69*	67*	78*
COC(=O)COc1ccc(-c2ccccc2)cc1C=O	65*	16	66*	-4	73*	60*	73*	83*
